Source: PubChem BioAssay (The Scripps Research Institute Molecular Screening Center)
GPR151 ag = activators of human GPR151. Q8TDV0. PathHunter beta-arrestin GPR151 cells, luminescence. activation, % at 11.2 µM. 1% of 650,000 active; in the data active means activation above about 4.9%;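 further: 0% = median of compound wells and 100% = cells with positive control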
MITF inh = blocks human microphthalmia-associated transcription factor; O75030; AlphaScreen MITF homodimerization, bead proximity signal; inhibition, % at 2.6 µM; 0.91% of 650,000 active; in the data active means inhibition above about 50%;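 further: 0% = vehicle wells with protein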
TEAD-YAP block = TEAD-YAP interaction inhibition. HEK-TIYL cells, TEAD-Gal4/YAP UAS-luciferase luminescence. inhibition, % at 9.12 µM. 1.4% of 640,000 active; in the data active means inhibition above about 32%;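 further: 0% = median of test compound wells and 100% = reference inhibitor wells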
FBW7 activator = activators of human E3 ligase FBW7. normalized activity (activation), % at 26.1 µM. AlphaScreen FBW7–phospho-cyclin E peptide binding, activator screen. AID 1259310. 0.13% of 650,000 active; in the data active means normalized activity above about 1.9%;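 further: purified mutant Fbw7 with reduced substrate affinity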
GPR151 conf act = confirmation of human GPR151 activators; shares compounds with GPR151 ag; GPR151 PathHunter beta-arrestin cells, luminescence, 90 min; % of EA-reagent control over plate median; activation, % at 11.2 µM; 6,700 tested, under 10 active;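 active means mean percent activation across replicates above the confirmation screen cutoff of 4.91%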
GPR119 counter = GPR119 activation, counter-screen for GPR151 activators. shares compounds with GPR151 ag. GPR119 PathHunter beta-arrestin cells, luminescence, 90 min; 0 = compound-well median, 100 = enzyme-acceptor control. activation, % at 11.2 µM. 0.3% of 6,700 active. AID 1508611;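 active means mean percent activation in the counterscreen above 29.09%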;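 further: counterscreen on off-target GPR119 to flag nonselective hits from the GPR151 activator screen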
Target sequence (Q8TDV5 whole entry, looked up): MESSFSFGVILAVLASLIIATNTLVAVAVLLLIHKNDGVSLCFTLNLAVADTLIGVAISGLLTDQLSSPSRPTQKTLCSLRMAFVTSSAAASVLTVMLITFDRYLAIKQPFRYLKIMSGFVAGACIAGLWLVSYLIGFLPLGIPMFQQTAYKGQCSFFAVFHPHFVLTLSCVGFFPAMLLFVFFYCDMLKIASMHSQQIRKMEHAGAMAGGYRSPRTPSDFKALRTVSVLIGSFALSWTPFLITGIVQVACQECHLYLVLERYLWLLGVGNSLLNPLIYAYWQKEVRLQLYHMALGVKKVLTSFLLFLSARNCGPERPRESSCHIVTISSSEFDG
Starred values were filed as active, the others as inactive; / = no result given; ! = not confirmed by another sample. This is a sample that favours compounds with a hit; in the whole collection about 3.5% have one here.

SMILES | GPR151 ag | MITF inh | TEAD-YAP block | FBW7 activator | GPR151 conf act | GPR119 counter
COc1ccc(/C=C/C(=O)N2c3ccc(OC)cc3C(C)=CC2(C)C)cc1 | 0 | 8 | -2 | 0 | / | /
COc1cccc2cc(S(=O)(=O)c3ccc(F)cc3)c(=O)oc12 | -1 | 6 | -3 | 0 | / | /
CC(C)(C)c1ccc(/C=N/Nc2ccc(S(N)(=O)=O)cc2[N+](=O)[O-])cc1 | 5.0* | 4 | 3 | 0 | 1 | -13
O=S(=O)(/N=C(\Nc1nccs1)c1ccccc1)c1cccs1 | -3 | 25 | -7 | 0 | / | /
NS(=O)(=O)c1ccc(S(=O)(=O)N(Cc2ccco2)Cc2ccccc2Cl)cc1 | 0 | 29 | 5 | 0 | / | /
CCOC(=O)c1c(NC(=O)CSc2nnc(CNC(=O)COc3ccccc3)n2-c2ccc(F)cc2)sc2c1CCC2 | 0 | 5 | -4 | 0 | / | /
CC(C)(C)c1ccc(OCC(=O)Nc2ccc(OCC(=O)O)cc2)cc1 | 5.2* | 11 | 7 | 0 | 0 | 4
O=C(NCCN1CCN(S(=O)(=O)c2ccccc2)CC1)C(=O)NCc1ccco1 | 5.7* | -2 | 5 | 0 | 0 | -8
CCc1nc(-n2nc(C)cc2N)c2c3c(sc2n1)CCCC3 | 6.5* | -3 | -2 | 0 | 1 | -8
Cc1ccc(F)cc1CNC(=O)CCC1(Cc2ccc(Cl)cc2)CCC(=O)N1 (centres undefined) | -1 | 20 | 22 | 0 | / | /
C/C(=N/NC(N)=O)c1cc(C(C)(C)C)cc2c1CCC2(C)C | 2 | 5 | -11 | 0 | / | /
COc1ccc2c(c1)NC1(CCCN(CCN3C(=O)c4ccccc4C3=O)C1)c1cccn1-2 (centres undefined) | 5.4* | -3 | 1 | 0 | 1 | -2
O=C1CC[C@@H]2CN(Cc3cccnc3)CC[C@@H]2N1Cc1ccc(F)cc1 | -1 | 22 | -1 | 1 | / | /
Cc1nnc(SCc2cc(=O)n3[nH]cnc3n2)s1 | 5.7* | 14 | 11 | 0 | -1 | -5
NS(=O)(=O)c1ccc(NC(=O)c2ccc(S(=O)(=O)N3CCOCC3)cc2)cc1 | 0 | -11 | -6 | 0 | / | /
O=C(Cc1cc(=O)[nH]c(=O)[nH]1)NCc1ccc2c(c1)OCO2 | 8.6* | 10 | 2 | 0 | 0 | 5
COc1ccc(CNC(=O)CCCn2c(=O)[nH]c3ccccc3c2=O)cc1 | 7.0* | -9 | -3 | 0 | 0 | -2
COc1ccc(OC)c(C2NC(=O)NC(C)=C2C(=O)OC(C)C)c1 (centres undefined) | 5.1* | 22 | -2 | 0 | 0 | 12
CC(=O)Nc1ccc(NC(=O)COc2ccccc2C(=O)Nc2cccc(C)c2C)cc1 | 0 | 3 | 3 | 0 | / | /
CCOc1ccc(C(=O)Nc2ccc(-c3nc4ccc(C)cc4s3)cc2)cc1Br | 0 | -5 | 0 | 0 | / | /
CC(C)n1cnc2c(NCc3ccccc3)nc(-c3ccc(N4CCOCC4)nc3)nc21 | -2 | 3 | 5 | 0 | / | /
CCCCCCOc1ccc(/C=N/n2cnnc2)cc1 | 6.8* | 6 | 9 | 0 | 0 | -3
O=C(NCCCN1CCOCC1)c1ccc2c(c1)N(Cc1ccccc1)C(=O)CS2 | 0 | 0 | 2 | 0 | / | /
CN(C)c1ccc2nc3c(=O)n(C4CCCCCC4)c(=O)[nH]c3nc2c1 | -1 | 18 | -26 | 0 | / | /
CC1=C(C(=O)Nc2ccccn2)C(c2ccsc2)C2=C(CCCC2=O)N1 (centres undefined) | 0 | -7 | -8 | 0 | / | /
SMILES | GPR151 ag | MITF inh | TEAD-YAP block | FBW7 activator | GPR151 conf act | GPR119 counter
O=C(CCCCCn1c(SCc2cc(=O)n3ccccc3n2)nc2ccsc2c1=O)NCCc1ccccc1 | 2 | -13 | 15 | 0 | / | /
Cc1ccc(O)c(NC(=O)c2cnn3cc(Br)cnc23)c1 | 7.5* | 1 | 2 | 1 | 1 | 4
CC1CN(C(=O)N2CCC(C(=O)O)CC2)c2ccccc2S1 (centres undefined) | -1 | 1 | -13 | 0 | / | /
O=C(Cc1cccs1)Nc1nnc(SCc2ccccc2)s1 | 5.1* | -3 | -5 | 0 | 2 | 0
COc1ccc(NC(=O)c2cc(C)nc3ccccc23)cc1S(=O)(=O)N1CCCCC1 | 8.4* | -2 | -3 | 0 | 0 | 9
Cc1c(C(=O)Nc2ccccc2[N+](=O)[O-])cccc1[N+](=O)[O-] | 2 | -3 | 3 | 0 | / | /
OCC1CCN(C2CCCN(C3CCN(c4cccc(Cl)c4)CC3)C2)CC1 (centres undefined) | 5.1* | 6 | -2 | 0 | 0 | -4
CC(C)(C)c1csc2ncc(C(=O)NCc3cccs3)c(=O)n12 | 5.2* | 1 | -1 | 0 | 0 | -1
Cn1cccc1/C=C1\Cc2ccccc2C1=O | -4 | 2 | -28 | 0 | / | /
Cc1cc2[nH]c(=O)c(=O)[nH]c2cc1S(=O)(=O)NC1CCC(C)CC1 (centres undefined) | 7.4* | 2 | -6 | 0 | 1 | 3
Cn1c(=O)c2c(n(C)c1=O)n1c(-c3ccc(Cl)cc3)nnc1n2Cc1ccccc1F | 1 | -4 | 5 | 0 | / | /
O=C(c1c[nH]c2ccc(S(=O)(=O)N3CCCCCC3)cc2c1=O)N1CCOCC1 | 11* | 14 | 1 | 0 | 0 | 4
Cc1cc(NC(=O)C(C)(C)C)ccc1Br | 2 | -7 | 0 | 0 | / | /
Cc1ccc2nc(-c3ccc(NC(=O)/C=C/c4ccccc4)cc3)sc2c1 | 0 | 4 | -22 | 0 | / | /
COc1ccc(/C=C2\SC(=S)N(CCC(=O)NCCO)C2=O)cc1 | 5.1* | 25 | -19 | 0 | 0 | 1
COCCNC(=O)c1nn(C)c2c1CSc1ccccc1-2 | 6.7* | 2 | -31 | 0 | -1 | -9
Cc1ccccc1-n1c(O)c(C=NCCCC(C)C)c(=O)[nH]c1=O | 8.5* | -3 | 10 | 0 | 0 | 13
COc1ccc2nc(C)[nH]c2c1 | 5.2* | -9 | 5 | 0 | -1 | -6
O=C(Cn1ncc2cccn2c1=O)OCC1CCCO1 (centres undefined) | 1 | -4 | -8 | 0 | / | /
c1ccc(-c2nc(Nc3ncccn3)cc(-c3cccnc3)n2)cc1 | -1 | 47 | 1 | 0 | / | /
CCN1CCN(c2ncnc3c2cnn3-c2ccc(Cl)cc2)CC1 | 0 | 5 | -58 | 0 | / | /
CC(O)CCC(=O)N/N=C/c1cc([N+](=O)[O-])ccc1O (centres undefined) | 10* | 7 | 3 | -2 | 0 | 0
COc1ccccc1OCCCC(=O)Nc1nnc(C2CCCCC2)s1 | 5.2* | 6 | -1 | 0 | 1 | 5
